GLA inh pH 4.5: alpha-galactosidase A (human) inhibition, pH 4.5 | 230,000 tested, under 10 active | P06280 | AID 1467 | purified enzyme, 4-MU-alpha-Gal fluorescence, pH 4.5 | activity change, negative = inhibition, % at 105 µM;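 further: 0% = full activity with enzyme and -100% = basal without enzyme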
aGlu spleen mod: lysosomal alpha-glucosidase (human) modulation. human spleen homogenate, 4-MU-alpha-glucoside fluorescence. Potency, µM (highest dose often 79.9 µM), for inactives: top-dose activity change, negative = inhibition, usual class: inhibitors. hit rate 0.006% among 240,000. AID 2112;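 further: potency means the concentration at half of the fitted maximal effect; 0% = enzyme with vehicle and -100% = no enzyme basal signal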
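Human spleen homogenate (1 ug) with 4-methylumbelliferyl-alpha-D-glucopyranoside (1 mM final) in 50 mM citrate/phosphate pH 5.0, 0.01% Tween-20; 40 min at 37 C. Stopped at pH 10; 4-MU fluorescence Ex 365/Em 440 nm; AC50 by Hill fit.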
GAA inh: inhibitors of human lysosomal alpha-glucosidase. hit rate 0.005% among 200,000. P10253. Potency, µM (titrated, usually from 76.9 µM), without a hit: at the highest dose activity change, negative = inhibition, most hits filed as inhibitors. purified human GAA, 4-MU-alpha-glucoside fluorescence;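 further: potency means the concentration at half of the fitted maximal effect; plate controls were uninhibited enzyme wells for no effect and no-enzyme background for full effect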
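Endpoint fluorogenic read: 20 min room-temperature reaction of 4 nM human alpha-glucosidase with 400 uM 4-methylumbelliferyl-alpha-D-pyranoside, pH 5.0, quenched with 1M NaOH/1M glycine pH 10. AC50 from Hill modeling.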
aGal spleen mod: alpha-galactosidase A (human) modulation | human spleen homogenate, 4MU-alpha-Gal fluorescence, 40 min | Potency, µM (series often up to 80 µM), for the others: at the top dose activity change, negative = inhibition, most hits filed as inhibitors | hit rate 0.008% among 240,000 | AID 2107;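 further: potency means the concentration at half of the fitted maximal effect; 0% = enzyme with vehicle and -100% = no enzyme basal signal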
Target sequence (P06280 32-429 limits assumed): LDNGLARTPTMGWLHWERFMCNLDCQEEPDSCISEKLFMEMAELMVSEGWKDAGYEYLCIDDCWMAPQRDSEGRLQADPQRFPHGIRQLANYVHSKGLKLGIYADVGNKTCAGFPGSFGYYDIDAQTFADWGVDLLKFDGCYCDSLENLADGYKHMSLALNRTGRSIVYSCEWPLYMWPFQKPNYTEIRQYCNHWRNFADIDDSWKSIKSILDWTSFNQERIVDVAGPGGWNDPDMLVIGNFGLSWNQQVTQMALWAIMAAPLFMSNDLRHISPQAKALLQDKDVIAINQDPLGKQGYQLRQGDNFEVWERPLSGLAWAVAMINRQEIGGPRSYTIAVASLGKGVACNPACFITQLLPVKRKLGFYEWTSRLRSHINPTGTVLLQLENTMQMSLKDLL
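Human spleen homogenate (1 ug) as enzyme source, 4-methylumbelliferyl-alpha-D-galactopyranoside 1 mM final, citrate/phosphate pH 5.0 with 0.01% Tween-20. Compounds 40 min at 37C, NaOH/glycine stop; fluorescence Ex 365/Em 440, Hill-fit AC50.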
N370S GC: N370S glucocerebrosidase modulation, Gaucher chaperone candidate. Potency, µM (top dose mostly 59.4 µM), for the others: at the highest dose activity change, negative = inhibition, usual class: inhibitors. N370S GC spleen homogenate, 4MU-glucoside fluorescence. AID 2101. P04062. hit rate 0.092% among 330,000;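 further: potency means the concentration at half of the fitted maximal effect; 0% = full enzyme activity and -100% = no enzyme basal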
GAA glycogen: inhibitors or activators of human alpha-glucosidase glycogen cleavage | recombinant GAA, glycogen substrate, Amplex Red glucose oxidase fluorescence | hit rate 0.38% among 300,000 | AID 2100 | Potency, µM (highest dose often 76.4 µM), for the others: at the top dose activity change, negative = inhibition, actives largely listed as inhibitors | P10253;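 further: potency means the concentration at half of the fitted maximal effect; 0% = full enzyme reaction and -100% = no-enzyme basal signal; the screen sought inhibitors and activators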
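Natural-substrate format: glycogen cleavage by 4 nM human enzyme, glucose read by Amplex Red coupling (Ex 573, Em 610 nm). Normalized to enzyme and no-enzyme controls.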
* = called active by the depositor; ? = inconclusive; . = no result shown; ! = not confirmed by another sample; [ ] = dose if it differs, or a comment. In the library only some 0.43% were active in any assay of this set; here they are far more common. The call rests on the fitted dose curve; in most records, active means well fitted curve in the direction sought with a large enough effect; inconclusive means small, poorly fitted or top-dose-only effect, or another doubt; inactive means no such curve, though single readings can be large; an effect the other way counts as inactive or inconclusive.

SMILES	GLA inh pH 4.5	aGlu spleen mod	GAA inh	aGal spleen mod	N370S GC	GAA glycogen
Cn1c(=O)n(CC(=O)NCC2CCCO2)c(=O)c2c3c(sc21)COC(C)(C)C3 (configuration not stated)	.	.	.	.	-5.5%	.
COc1ccc(C(=O)NNC2=CC(=O)CC(C)(C)C2)cc1	-3.4	-1.2%	-0.7%	-0.3%	-4.7%	?
O=C1OCC(CO)(CO)N=C1NNc1ccccc1Cl	1.5	-8.5%	-7.1%	-1.6%	7.3%	28.2µM*
Cc1cccc(NS(=O)(=O)c2ccc(C(=O)N3CCN(c4ccccc4O)CC3)cc2)c1C	.	.	.	.	-5.4%	4.47µM*
Cc1ccc(-c2nc3ccccn3c2Nc2ccc3c(c2)OCCO3)o1	.	.	.	.	.	4.47µM*
CN(C)S(=O)(=O)c1ccc(Cl)c(NC(=O)CN2CCNC(=O)C2)c1	-10.6	2.9%	-11.2%	1.2%	2.9%	-1.8%
Cc1ccc2oc(=O)c(/C=C(\O)c3ccccc3)nc2c1	-7.4	0.8%	-1.0%	2.9%	7.4%	?
Cc1ccc2nc(-c3ccc(C)o3)c(Nc3ccc4c(c3)OCCO4)n2c1	.	.	.	.	.	6.31µM*
NC(N)=N/N=C/c1ccc(OCc2ccccc2)c(OCc2ccccc2)c1	.	.	.	.	11.2µM*	-9.2%[76.3 µM]
Cc1ccc(C)c(N(CC(=O)NC2CCCC2)C(=O)c2csnn2)c1	.	.	.	.	7.9%	0.0%
CC(C)NC(=O)C1=NN(c2ccccc2)C(=O)CC1	.	.	.	.	-3.7%	5.0%
CCNc1ccc(C(=O)O)cc1N	-16.0	2.2%	2.3%	1.8%	-6.4%	?
Oc1cccc(NC(=S)N=Nc2c(O)[nH]c3ccc(Br)cc23)c1	-3.7	-7.9%	.	-7.1%	7.94µM*	-24.0%
Cc1cc(C)c2c(-n3cccc3)c(C(=O)NCC(C)c3ccccc3)sc2n1 (configuration not stated)	.	.	.	.	.	1.9%[76.3 µM]
Cc1ccc(Nc2c(-c3ccc(N4CCOCC4)cc3)nc3c(C)cccn23)cc1	.	.	.	.	.	15.8µM*
NNc1nc(-c2ccccc2)cc(-c2ccccc2O)n1	1.0	-5.8%	1.8%	-7.6%	4.1%	11.2µM*
Nc1ccc(-c2n[nH]c(=O)c3ccccc23)cc1N	-9.5	-12.0%	?	-4.8%	-11.1%	17.8µM*
N#Cc1c(Cl)cccc1N1CCCC1	-8.7	8.0%	6.5%	6.2%	21.6%	-11.5%
Cc1ccc(S(=O)(=O)N2CCC(C(=O)N[C@@H](C)C(=O)NC3CCS(=O)(=O)C3)CC2)cc1 (some centres not stated)	.	3.8%	-10.8%	3.7%	2.5%	-6.6%
Cc1ccc(-c2nnc3c4ccccc4c(C)nn23)cc1NC(=O)CN1CCOCC1	4.8	3.0%	-4.0%	6.1%	4.8%	0.5%
Cc1cc(C)nc(NNC2=CC(=[N+]3CCCC3)CCC2)n1	0.7	3.6%	-0.9%	4.7%	1.1%	2.24µM*
O=C(CSc1ccc2ccccc2c1)N1CCN(c2ccc(O)cc2)CC1	-0.4	-2.9%	.	-1.4%	-21.9%	15.8µM*
COc1cc(C2N(C)CCC3(OCCO3)C2(C)C)cc(OC)c1OC (configuration not stated)	5.8	6.8%	-1.5%	1.8%	0.3%	-2.5%
Nc1n[nH]c(N)c1N=Nc1ccc2c(c1)OCO2	-3.0	-1.9%	-7.9%	-3.4%	-11.6%	12.6µM*
COCCN1CCN(C(=O)C2CCC(=O)N(CCc3ccccc3)C2)CC1 (configuration not stated)	.	.	.	.	-2.1%	2.9%[76.3 µM]
N=c1c2c(-c3ccccc3)c(-c3ccccc3)n(Cc3ccco3)c2ncn1CCCn1ccnc1	?	-2.0%	-9.0%	-3.5%	3.16µM*	-1.6%
CC(=O)c1ccc(N2CCN(C(=O)c3ccc(Br)cc3)CC2)c(F)c1	2.1	0.1%	-4.4%	1.3%	10.3%	-3.8%
O=C(O)CC1=C(O)C(=O)N(c2ccccc2)C1c1ccccc1 (configuration not stated)	-8.3	-13.6%	-12.2%	0.1%	0.3%	?
Cc1ccc(-c2nc3ccccn3c2Nc2ccccc2)o1	4.6	8.6%	6.5%	29.5%	5.2%	7.94µM*

Compound activity as filed in PubChem.
